Laboratory results taken from article PMC5540273 (PLoS ONE, 2017).

Legend:
Settings in all cases: concentration: 1 μM, replicates: in singlicate; n = 1
[1] = test system: MERTK
[2] = test system: MET
[3] = test system: T1, MINK
T1 construct: gene MINK1

[4] = test system: MKK7
[5] = test system: MKNK1
[6] = test system: MKNK2
[7] = test system: T2, MLCK
T2 construct: gene MYLK3

[8] = test system: T3, MLK1
T3 construct: gene MAP3K9

[9] = test system: MLK2
[10] = test system: MLK3
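Further: KINOMEscan kinase panel screen.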

Q: For Cn1ccc2ncnc(Nc3ccc(Oc4cccc(Cl)c4)c(Cl)c3)c21, which “%Inh” value [1] is on record?
A: 13%

Q: What about the “%Inh” value [2] of the same compound?
A: 2%

Q: And the “%Inh” value [3]?
A: 7%

Q: What about the “%Inh” value [4] of the same compound?
A: 0%

Q: And the “%Inh” value [5]?
A: 16%

Q: What about the “%Inh” value [6] of the same compound?
A: 0%

Q: And the “%Inh” value [7]?
A: 0%

Q: What about the “%Inh” value [8] of the same compound?
A: 7%

Q: And the “%Inh” value [9]?
A: 15%

Q: And the “%Inh” value [10]?
A: 0%

Q: What does the source list for CNc1nccc(-c2c(-c3ccc(F)cc3)ncn2CCCN2CCOCC2)n1 [SB-222516]?
A: %Inh [1]: 19%; %Inh [2]: 3%; %Inh [3]: 15%; %Inh [4]: 0%; %Inh [5]: 3%; %Inh [6]: 0%; %Inh [7]: 1%; %Inh [8]: 33%; %Inh [9]: 10%; %Inh [10]: 0%

Q: COc1ccc(NC(=O)Nc2ccc(C)c(-c3ccc(C(=O)Nc4ccncc4)cc3)c2)cc1 [GSK1398475] was tested. Which “%Inh” value [1] did it give?
A: 31%

Q: And the “%Inh” value [2]?
A: 0%

Q: What about the “%Inh” value [3] of the same compound?
A: 5%

Q: And the “%Inh” value [4]?
A: 0%

Q: And the “%Inh” value [5]?
A: 6%

Q: And the “%Inh” value [6]?
A: 0%

Q: What about the “%Inh” value [7] of the same compound?
A: 0%

Q: What about the “%Inh” value [8] of the same compound?
A: 0%

Q: And the “%Inh” value [9]?
A: 0%

Q: And the “%Inh” value [10]?
A: 0%

Q: Which results are given for CCc1nc(-c2cccc(N(C)S(=O)(=O)c3ccccc3)c2)c(-c2ccnc(Nc3ccc(N4CCN(C(C)=O)CC4)nc3)n2)s1 [GSK1645895]?
A: %Inh [1]: 11%; %Inh [2]: 0%; %Inh [3]: 18%; %Inh [4]: 0%; %Inh [5]: 0%; %Inh [6]: 6%; %Inh [7]: 0%; %Inh [8]: 0%; %Inh [9]: 0%; %Inh [10]: 0%

Q: What does the source list for Nc1n[nH]c2nnc(-c3ccccc3)cc12 [SB-517389]?
A: %Inh [1]: 13%; %Inh [2]: 0%; %Inh [3]: 23%; %Inh [4]: 0%; %Inh [5]: 77%; %Inh [6]: 12%; %Inh [7]: 86%; %Inh [8]: 0%; %Inh [9]: 0%; %Inh [10]: 0%

Q: Which “%Inh” value [1] does the source give for CC(C)(C)OC(=O)NC1CCCN(c2cc(-c3ccc4c(N)n[nH]c4c3)nc(N)n2)C1 (stereo not drawn) [GSK2286096] here?
A: 18%

Q: What about the “%Inh” value [2] of the same compound?
A: 0%

Q: And the “%Inh” value [3]?
A: 11%

Q: And the “%Inh” value [4]?
A: 0%

Q: What about the “%Inh” value [5] of the same compound?
A: 12%

Q: What about the “%Inh” value [6] of the same compound?
A: 10%

Q: And the “%Inh” value [7]?
A: 0%

Q: What about the “%Inh” value [8] of the same compound?
A: 0%

Q: And the “%Inh” value [9]?
A: 0%

Q: And the “%Inh” value [10]?
A: 0%

Q: What does the source list for COC(=O)c1cccc(NC(=O)NCCNc2ccnc(Nc3ccc(F)cc3)n2)c1 [GSK1379883]?
A: %Inh [1]: 18%; %Inh [2]: 0%; %Inh [3]: 0%; %Inh [4]: 0%; %Inh [5]: 7%; %Inh [6]: 5%; %Inh [7]: 0%; %Inh [8]: 0%; %Inh [9]: 8%; %Inh [10]: 6%

Q: Which “%Inh” value [1] does the source give for COc1cc2ncnc(Nc3ccc(OCc4ccccc4Br)c(Cl)c3)c2cc1OC.Cl [GI261590] here?
A: 7%

Q: And the “%Inh” value [2]?
A: 0%

Q: What about the “%Inh” value [3] of the same compound?
A: 0%

Q: And the “%Inh” value [4]?
A: 0%

Q: What about the “%Inh” value [5] of the same compound?
A: 0%

Q: What about the “%Inh” value [6] of the same compound?
A: 11%

Q: What about the “%Inh” value [7] of the same compound?
A: 0%

Q: What about the “%Inh” value [8] of the same compound?
A: 0%

Q: What about the “%Inh” value [9] of the same compound?
A: 11%

Q: And the “%Inh” value [10]?
A: 9%

Q: With CS(=O)(=O)CCNCc1nc(-c2ccc3ncnc(Nc4ccc(OCc5cccc(F)c5)c(Cl)c4)c3c2)cs1.Cl [GW583340] as the compound, how does the “%Inh” value [1] read?
A: 0%

Q: What about the “%Inh” value [2] of the same compound?
A: 0%

Q: What about the “%Inh” value [3] of the same compound?
A: 0%

Q: What about the “%Inh” value [4] of the same compound?
A: 0%

Q: What about the “%Inh” value [5] of the same compound?
A: 0%

Q: And the “%Inh” value [6]?
A: 0%

Q: What about the “%Inh” value [7] of the same compound?
A: 0%

Q: And the “%Inh” value [8]?
A: 0%

Q: And the “%Inh” value [9]?
A: 0%

Q: What about the “%Inh” value [10] of the same compound?
A: 0%

Q: For CN1c2ccc(-c3ccc(C(=O)NCCO)cc3)cc2-c2[nH]ncc2S1(=O)=O, which “%Inh” value [1] is on record?
A: 0%

Q: And the “%Inh” value [2]?
A: 2%

Q: And the “%Inh” value [3]?
A: 46%

Q: What about the “%Inh” value [4] of the same compound?
A: 0%

Q: And the “%Inh” value [5]?
A: 0%

Q: What about the “%Inh” value [6] of the same compound?
A: 0%

Q: And the “%Inh” value [7]?
A: 0%

Q: What about the “%Inh” value [8] of the same compound?
A: 29%

Q: And the “%Inh” value [9]?
A: 27%

Q: And the “%Inh” value [10]?
A: 18%

Q: COc1ccc(NC(=O)c2ccc(-c3cc(-c4nnc(C)o4)ccc3C)cc2)cc1 [GW595885] was tested. Which “%Inh” value [1] did it give?
A: 21%

Q: And the “%Inh” value [2]?
A: 0%

Q: What about the “%Inh” value [3] of the same compound?
A: 0%

Q: And the “%Inh” value [4]?
A: 34%

Q: And the “%Inh” value [5]?
A: 2%

Q: And the “%Inh” value [6]?
A: 12%

Q: And the “%Inh” value [7]?
A: 0%

Q: What about the “%Inh” value [8] of the same compound?
A: 0%

Q: What about the “%Inh” value [9] of the same compound?
A: 0%

Q: What about the “%Inh” value [10] of the same compound?
A: 11%

Q: For Clc1ccc(-c2cc(-c3c[nH]nc3-c3ccccn3)ccn2)cc1 [GW681251], which “%Inh” value [1] is on record?
A: 27%

Q: And the “%Inh” value [2]?
A: 0%

Q: And the “%Inh” value [3]?
A: 78%

Q: And the “%Inh” value [4]?
A: 30%

Q: And the “%Inh” value [5]?
A: 0%

Q: What about the “%Inh” value [6] of the same compound?
A: 3%

Q: And the “%Inh” value [7]?
A: 0%

Q: What about the “%Inh” value [8] of the same compound?
A: 0%

Q: And the “%Inh” value [9]?
A: 0%

Q: And the “%Inh” value [10]?
A: 0%

Q: For COC(=O)c1c(-c2ccccc2)c2cc(Cl)ccc2c(=O)n1Cc1ccc(S(C)(=O)=O)cc1, which “%Inh” value [1] is on record?
A: 8%

Q: And the “%Inh” value [2]?
A: 0%

Q: And the “%Inh” value [3]?
A: 0%

Q: And the “%Inh” value [4]?
A: 0%

Q: What about the “%Inh” value [5] of the same compound?
A: 0%

Q: And the “%Inh” value [6]?
A: 0%

Q: And the “%Inh” value [7]?
A: 0%

Q: What about the “%Inh” value [8] of the same compound?
A: 0%

Q: What about the “%Inh” value [9] of the same compound?
A: 0%

Q: What about the “%Inh” value [10] of the same compound?
A: 4%

Q: CC(C)N1CCC(n2cnc(-c3ccc(F)cc3)c2-c2ccnc(N)n2)CC1 [SB-223132] was tested. Which “%Inh” value [1] did it give?
A: 0%

Q: What about the “%Inh” value [2] of the same compound?
A: 14%

Q: And the “%Inh” value [3]?
A: 7%

Q: And the “%Inh” value [4]?
A: 0%

Q: And the “%Inh” value [5]?
A: 2%

Q: And the “%Inh” value [6]?
A: 0%

Q: And the “%Inh” value [7]?
A: 0%

Q: And the “%Inh” value [8]?
A: 0%

Q: And the “%Inh” value [9]?
A: 4%

Q: And the “%Inh” value [10]?
A: 0%

Q: For Cc1ccc(O)cc1Nc1cc(C(F)(F)F)nc2ccc(-c3ccncc3)cc12 [GW630823], which “%Inh” value [1] is on record?
A: 21%

Q: And the “%Inh” value [2]?
A: 6%

Q: And the “%Inh” value [3]?
A: 0%

Q: And the “%Inh” value [4]?
A: 0%

Q: And the “%Inh” value [5]?
A: 0%

Q: What about the “%Inh” value [6] of the same compound?
A: 0%

Q: What about the “%Inh” value [7] of the same compound?
A: 12%

Q: And the “%Inh” value [8]?
A: 4%

Q: What about the “%Inh” value [9] of the same compound?
A: 2%

Q: What about the “%Inh” value [10] of the same compound?
A: 0%
